# Source: PubChem BioAssay
# 12-LOX inh – ALOX12 (human) lipoxygenase inhibition. P18054. purified 12hLO, xylenol orange hydroperoxide absorbance. Potency, µM (titrated, usually from 108 µM), most hits filed as inhibitors. actives 1.1% (n = 580,000). AID 1671190
# Target sequence (P18054 whole entry, looked up): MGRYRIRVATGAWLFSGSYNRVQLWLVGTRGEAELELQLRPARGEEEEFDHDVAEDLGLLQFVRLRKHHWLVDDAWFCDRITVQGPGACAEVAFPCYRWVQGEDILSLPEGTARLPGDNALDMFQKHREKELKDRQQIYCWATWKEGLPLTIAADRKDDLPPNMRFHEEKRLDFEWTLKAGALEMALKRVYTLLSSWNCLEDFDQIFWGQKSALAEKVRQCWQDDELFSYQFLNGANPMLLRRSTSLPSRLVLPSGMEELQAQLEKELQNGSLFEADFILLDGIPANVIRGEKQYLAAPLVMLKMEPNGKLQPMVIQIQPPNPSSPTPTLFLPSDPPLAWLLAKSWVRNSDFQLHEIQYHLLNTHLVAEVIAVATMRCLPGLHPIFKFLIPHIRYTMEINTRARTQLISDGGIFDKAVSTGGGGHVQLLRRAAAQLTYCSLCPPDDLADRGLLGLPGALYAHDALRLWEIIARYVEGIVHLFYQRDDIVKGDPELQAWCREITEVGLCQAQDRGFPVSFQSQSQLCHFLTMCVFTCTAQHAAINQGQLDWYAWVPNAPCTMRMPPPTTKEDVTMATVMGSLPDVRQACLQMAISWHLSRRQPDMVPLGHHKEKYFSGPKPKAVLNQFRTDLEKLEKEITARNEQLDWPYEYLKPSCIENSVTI
#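 Purified human 12hLO at 150 nM in 25 mM Hepes, 0.01% Triton X-100, pH 7.0, preincubated 15 min at room temperature with compound. Reaction started with 40 uM arachidonic acid, 30 min at room temperature. Hydroperoxide measured by Fe-xylenol orange, 573/405 nm absorbance ratio.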
# IL-1B inflam inh – inhibitors of inflammasome signaling (IL-1 beta secretion). THP-1 LPS/ATP IL-1B secretion, AlphaLISA, 16 h; hits give low values. activity change, % at 57.5 µM. actives 4.7% (n = 360,000). AID 743279; in the data active means activity change below about -50%; inconclusive means mostly about -30% to -49%
#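 Secreted IL-1B measured by AlphaLISA bead assay after 16 h compound exposure of THP-1 cells; compounds (final up to 57.5 uM) added 1 h before LPS (250 ng/mL) and ATP (1.25 mM) stimulation; lower signal means less secretion.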
# HT1080 IDH1KD tx – HT-1080 IDH1 knockdown cell toxicity (counter line); HT-1080 IDH1 knockdown viability, ATP luminescence, 48 h; Potency, µM (doses to about 46.1 µM), most hits filed as cytotoxic; actives 2% (n = 360,000); AID 686971
#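 IDH1KD HT-1080 cells, 750/well, RPMI + 5% FBS; compound pinned after 2 h settling; 48 h, 37 °C; CellTiter-Glo luminescence; % activity normalised to DMSO and no-cell wells; curves fitted, classed by r2 and efficacy.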
# TDP1 cell CPT – DT40-hTDP1 cell growth loss with CPT. actives 12% (n = 420,000). AID 686979. Potency, µM (highest dose often 46.2 µM), actives largely listed as inhibitors. chicken DT40 Tdp1-/-;hTDP1 cells + 20 nM CPT, ATP luminescence, 48 h; further: nearly all actives have a fitted effect of over 55% in size
#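 Chicken DT40 Tdp1-/- cells complemented with human TDP1, 400 cells/well, exposed to compounds plus 20 nM camptothecin for at least 48 h at 37 C; viability read as ATP content by CellTiter-Glo luminescence.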
# DT40 TDP1 no CPT – qHTS for Inhibitors of human tyrosyl-DNA phosphodiesterase 1 (TDP1): qHTS in cells in absence of CPT | actives 15% (n = 420,000) | DT40 Tdp1-/- hTDP1 cells, no CPT, ATP luminescence, 48 h | Potency, µM (series often up to 46.2 µM), usual class: inhibitors; further: nearly all actives have a fitted effect of over 55% in size
#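 Stably hTDP1-transfected Tdp1-null chicken DT40 cells were treated with library compounds minus camptothecin and grown for at least 48 hr at 37 °C, after which cellular ATP was quantified by luminescence.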
# HT1080-NT tox – kills 2HG-producing HT-1080-NT fibrosarcoma cells; HT-1080-NT fibrosarcoma viability, CellTiter-Glo ATP luminescence, 48 h; Potency, µM (series often up to 46.1 µM), most hits filed as cytotoxic; AID 686970; actives 1.6% (n = 360,000);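 further: NT is the 2HG producing partner of a matched IDH1 knockdown line; nearly all actives have a fitted effect of over 55% in size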
#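 Toxicity toward the 2HG-producing NT line was scored as %Activity, normalised to DMSO and no-cell wells, from CellTiter-Glo luminescence after 48 hours' treatment.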
# Numbers stand for hits; i = inactive; ? = inconclusive; nt = not tested or not shown; [ ] = remark or other dose. The full list was thinned out, with hits kept by preference. Unless noted, the call rests on the fitted dose curve; in most records, active means well fitted curve in the direction sought with a large enough effect; inconclusive means small, poorly fitted or top-dose-only effect, or another doubt; inactive means no such curve, though single readings can be large; an effect the other way counts as inactive or inconclusive.
SMILES,12-LOX inh,IL-1B inflam inh,HT1080 IDH1KD tx,TDP1 cell CPT,DT40 TDP1 no CPT,HT1080-NT tox
CCOC(=O)C1(Cc2ccc(F)cc2)CCCN(C(=O)c2cc3nc(C)cc(C)n3n2)C1 (stereo not given),i,nt,nt,nt,nt,nt
O=C(CCN1CCC(c2ccccc2)C1)c1cccc2ccccc12 (stereo not given),25.1µM,nt,nt,nt,nt,nt
CCN1CCCC2(Cc3ccccc3CN(C(=O)C(C)C)C2)C1 (stereo not given),i[6.33 µM],nt,nt,nt,nt,nt
O=C(Cc1ccsc1)Nc1cccc(Cl)c1,i,nt,nt,nt,nt,nt
CCOC(=O)c1oc2ccccc2c1NC(=O)c1cccc(OC)c1OC,i,i,?,16µM,18µM,?
O=C(c1cccc(S(=O)(=O)N2CCCc3ccccc32)c1)N1CCN(c2ccccc2)CC1,i,?,?,?,20.6µM,i
COc1ccc(-c2nc3c(Cl)cc(C(F)(F)F)cn3c2Cc2cccc(F)c2)cc1OC,i,?,i,23.1µM,18.4µM,i
CC(C)OC(=O)C1OC1(C)c1ccccc1 (stereo not given),i,i,i,i,i,i
O=C(N/N=C/c1ccncc1)c1ccccn1,nt,i,i,i,i,i
CCCc1c(C(=O)Nc2ccc(OC)cc2)cnn1-c1ccccc1,i,i,i,i,?,i
COc1ccccc1Cc1c(-c2ccc(C)cc2)nc2c(C)cc(Br)cn12,?,i,?,21µM,21µM,?
Cc1cccc(C(=O)Nc2cccc(OCc3cc(=O)n4cc(C)sc4n3)c2)c1,i,nt,nt,?,?,nt
Cc1cccc(OCCCC(=O)NNC(=O)c2ccccn2)c1,i,i,?,6.5µM,7.3µM,?
CSC1(SC2=NCCN2)SC2(NCCN2)S1,?,?,?,10.3µM,13µM,i
CCn1cnc2cc(NCc3nc4ccccc4n3C)ccc21,i,i,i,i,?,i
Cc1ccc(S(=O)c2ccc([N+](=O)[O-])c3nonc23)cc1 (stereo not given),2µM,?,i,2.6µM,3.3µM,i
CCOC(=O)C1=C(COC(=O)COc2ccc(C(C)=O)cc2)NC(=O)NC1C (stereo not given),i,i,i,i,i,i
COc1ccc(OC)c(Nc2nc(N)nc(CSc3nnc(N)s3)n2)c1,i,i,i,i,i,i
COc1ccc(CC(=O)NNS(=O)(=O)c2ccccc2[N+](=O)[O-])cc1OC,i,i,i,i,i,i
CCC1CCc2c(sc3nc(SCC(=O)NCc4ccco4)n(-c4ccccc4)c(=O)c23)C1 (stereo not given),i,i,i,29µM,?,i
CCN1CCN(S(=O)(=O)c2ccc(Cl)c(C(=O)N(CC)Cc3ccccc3)c2)CC1,?,i,i,?,?,i
CCc1noc(C)c1C(=O)N1CCN(c2cccc(C)c2C)CC1,i,i,i,?,15µM,i
CC(=O)C1C(C)CC2C3CCC4CC(=O)CCC4(C)C3CCC21C (stereo not given),i,i,i,?,21µM,i
Cc1oc(-c2ccc(OC(C)C)cc2)nc1Cn1ccn2nc3c(c2c1=O)CCCC3,i,nt,nt,nt,nt,nt
Cc1ccc(CNC(=O)N2C[C@@H](Oc3ccccc3)C[C@@H]2C(=O)N2CCOCC2)cc1,i,nt,nt,nt,nt,nt
SMILES,12-LOX inh,IL-1B inflam inh,HT1080 IDH1KD tx,TDP1 cell CPT,DT40 TDP1 no CPT,HT1080-NT tox
CC(=O)C1(O)CCC2C3CCC4CC(=O)CCC4(C)C3C(=O)CC21C (stereo not given),i,i,i,i,i,i
NS(=O)(=O)c1cccc(NC(=O)C(Cc2ccccc2)NC(=O)c2ccccc2)c1 (stereo not given),i,i,i,i,i,i
CCCN1CCC(=O)N([C@H](CSc2ccccc2)CC(C)C)CC1,i,i,i,?,?,i
Oc1ccc(C2Nc3cccc4cccc(c34)N2)c(O)c1,i,i,?,4.1µM,26µM,i
COc1ccc(C(=O)Nc2ccc3nc4c(c(Nc5ccc(OC)c(OC)c5)c3c2)CCCC4)c(OC)c1,i,nt,nt,3.3µM,2.9µM,nt
O=C(NCc1ccccn1)C1CCCN(S(=O)(=O)c2cc(Cl)ccc2Cl)C1 (stereo not given),nt,-103.9,5.8µM,9.2µM,8.2µM,5.8µM
CCN1C(=S)N[C@@H](c2cccs2)C(C(=O)OC)=C1C,i,i,i,?,i,i
CCOc1ccc(CN(C)CC(O)COC(c2ccc(OC)cc2)c2ccc(OC)cc2)cc1 (stereo not given),?,-59,?,?,18µM,16µM
CCCc1nc(C)c(CNC2CCN(C(=O)c3ccccc3)CC2)s1,i,nt,nt,nt,nt,nt
COc1ccccc1CC(=O)Nc1ccc(-c2noc(COc3cccc(C)c3C)n2)cc1,i,i,i,18µM,13µM,i
CCN(C(=O)c1c(C)cc(=O)oc1C)c1ccc2c(c1)OCO2,?,i,i,i,i,i
CC(C)(C)c1cc(C(=O)N/N=C/c2ccccc2O)n(-c2ccccc2)n1,i,i,?,6.5µM,6.5µM,?
COC[C@@H]1CN(C(=O)CC(C)C)C[C@H]1c1nc(C)no1,i,nt,nt,nt,nt,nt
O=C(C[C@H]1C[C@H](C(=O)N2CCOCC2)[C@@]2(CCC3CCCC3)c3[nH]c4cc(-c5ccco5)ccc4c3CCN2C1=O)NCCc1ccccn1,?,-52,?,?,?,21µM
c1ccc(CNc2nc(Oc3ccncc3)c3sccc3n2)cc1,?,i,i,i,i,i
O=c1cc(-c2ccccc2)[nH]c2nc3ccccc3n12,i,i,?,9.2µM,9.2µM,?
COc1ccc(N2CCN(C(=O)CSc3ncccc3-c3nc4ccccc4[nH]3)CC2)cc1,?,i,i,18.4µM,29.1µM,i
COC(=O)[C@]1(CC(C)C)N[C@H](c2ccc(SC3CCCCC3)c(OC)c2)[C@@H]2C(=O)N(C)C(=O)[C@@H]21,i,?,i,?,18µM,i
CC1CC(C)CN(C(=O)C(C)N(C)CC(=O)Nc2ccc(Cl)cc2)C1 (stereo not given),?,i,i,16.4µM,14.6µM,i
Cc1ccc(COC(=O)c2nnn(-c3ccccc3)c2C)c(C)c1,i,nt,nt,nt,nt,nt
CC(C)c1ccc(/C=N/NC(=O)c2cc(-c3cccc([N+](=O)[O-])c3)n[nH]2)cc1,i,i,23µM,?,?,?
Cn1nccc1C(=O)N1CCC(F)(c2nc(-c3ccccc3)no2)CC1,i,nt,nt,nt,nt,nt
COc1ccc(OC)c(NC(=O)COCc2cc(-c3ccc(F)cc3)on2)c1,i,nt,nt,18.4µM,?,nt
COc1ccc(OC)c(CCNc2ncnc3onc(C)c23)c1,i,nt,nt,7.3µM,5.2µM,nt
O=C1c2ccccc2C(Nc2ccccc2)N1Cc1ccc2c(c1)OCO2 (stereo not given),i,?,i,i,i,i
CC(=O)Nc1cccc(-c2ccnc3c2CC(C)(C(=O)NCCN(C)C)O3)c1 (stereo not given),i,i,i,i,i,i
O=C(NC1CCCC1)c1cc(Nc2cccc(C(F)(F)F)c2)nc2ccccc12,i,nt,nt,?,?,nt
C/C(=N\Nc1ccc(C)c(Cl)c1)c1ccncc1,44.7µM,i,i,i,?,i
